Assay results reported in PubChem BioAssay AID1159580 (chemical genetic matrix, 2015).
Among all 5,500 compounds or so, about 2,000 (36%) were called active. Another 18% or so got no clear call; they are omitted. No stated cut-off is given here; in the data, active means normalized growth mostly below about 0.91 (no sharp cut-off); inconclusive means no clear call, values can overlap the other calls; inactive means mostly above about 0.92. The list shows a part of the results.

Test: chemical genetic growth profiling, strain panel (AID 1159580);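 further: tested at 20 µM; growth read once vehicle control cultures reached saturation at 30 °C; 1 = growth at the plate median or of vehicle wells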
Conditions: growth OD

Measured: normalized growth

CC(C)(Sc1cc(C(C)(C)C)c(O)c(C(C)(C)C)c1)Sc1cc(C(C)(C)C)c(O)c(C(C)(C)C)c1
inactive: S. cerevisiae deletion strains, locus YJR075W, strain HOC1, stronger effect = lower value 1.01 | S. cerevisiae deletion strains, locus YKL068W, stronger effect = lower value 1.01 | S. cerevisiae deletion strains, locus YKL085W, strain MDH1 (second series), stronger effect = lower value 1.05 | S. cerevisiae deletion strains, locus YKL085W, strain MDH1, stronger effect = lower value 1.05 | S. cerevisiae deletion strains, locus YKL160W, strain elf1, stronger effect = lower value 0.99 | S. cerevisiae deletion strains, locus YKL190W, strain CNB1, stronger effect = lower value 1.01 | S. cerevisiae deletion strains, locus YKR001C, strain vps1, stronger effect = lower value 1.02 | S. cerevisiae deletion strains, locus YKR026C, strain gcn3, stronger effect = lower value 0.987 | S. cerevisiae deletion strains, locus YKR091W, strain srl3, stronger effect = lower value 1.02 | S. cerevisiae deletion strains, locus YLL001W, strain dnm1, stronger effect = lower value 0.996 | S. cerevisiae deletion strains, locus YLL026W, stronger effect = lower value 1 | S. cerevisiae deletion strains, locus YLL041C, strain sdh2, stronger effect = lower value 1.01 | S. cerevisiae deletion strains, locus YLR027C, strain aat2, stronger effect = lower value 0.994 | S. cerevisiae deletion strains, locus YLR039C, strain RIC1, stronger effect = lower value 1.02 | S. cerevisiae deletion strains, locus YLR058C, strain SHM2, stronger effect = lower value 1.01 | S. cerevisiae deletion strains, locus YLR102C, strain apc9, stronger effect = lower value 1.03 | S. cerevisiae deletion strains, locus YLR113W, strain HOG1, stronger effect = lower value 1.01 | S. cerevisiae deletion strains, locus YLR221C, strain rsa3, stronger effect = lower value 1.01 | S. cerevisiae deletion strains, locus YLR258W, strain gsy2, stronger effect = lower value 1.01 | S. cerevisiae deletion strains, locus YLR262C, strain YPT6 (second series), stronger effect = lower value 1 | S. cerevisiae deletion strains, locus YLR262C, strain YPT6, stronger effect = lower value 1.01 | S. cerevisiae deletion strains, locus YLR268W, strain sec22, stronger effect = lower value 1.09 | S. cerevisiae deletion strains, locus YLR320W, strain mms22, stronger effect = lower value 1 | S. cerevisiae deletion strains, locus YLR330W, strain CHS5, stronger effect = lower value 1.01 | S. cerevisiae deletion strains, locus YLR342W, strain FKS1 (second series), stronger effect = lower value 0.992 | S. cerevisiae deletion strains, locus YLR342W, strain FKS1, stronger effect = lower value 1 | S. cerevisiae deletion strains, locus YLR357W, strain rsc2, stronger effect = lower value 0.997 | S. cerevisiae deletion strains, locus YLR370C, strain arc18, stronger effect = lower value 1.01 | S. cerevisiae deletion strains, locus YLR371W, strain rom2, stronger effect = lower value 1.01 | S. cerevisiae deletion strains, locus YLR384C, strain iki3, stronger effect = lower value 0.99 | S. cerevisiae deletion strains, locus YLR418C, strain cdc73, stronger effect = lower value 1.07 | S. cerevisiae deletion strains, locus YML016C, strain PPZ1, stronger effect = lower value 0.999 | S. cerevisiae deletion strains, locus YML032C, strain rad52, stronger effect = lower value 1.03 | S. cerevisiae deletion strains, locus YML120C, strain ndi1, stronger effect = lower value 1 | S. cerevisiae deletion strains, locus YML124C, strain tub3, stronger effect = lower value 1.02 | S. cerevisiae deletion strains, locus YMR058W, strain fet3, stronger effect = lower value 1.02 | S. cerevisiae deletion strains, locus YMR078C, strain ctf18, stronger effect = lower value 1.03 | S. cerevisiae deletion strains, locus YMR125W, strain sto1, stronger effect = lower value 1 | S. cerevisiae deletion strains, locus YMR129W, stronger effect = lower value 1.01 | S. cerevisiae deletion strains, locus YMR205C, strain PFK2, stronger effect = lower value 1.01 | S. cerevisiae deletion strains, locus YMR223W, strain ubp8, stronger effect = lower value 1.02 | S. cerevisiae deletion strains, locus YMR231W, strain pep5, stronger effect = lower value 1 | S. cerevisiae deletion strains, locus YMR263W, strain SAP30, stronger effect = lower value 1.03 | S. cerevisiae deletion strains, locus YMR307W, strain GAS1, stronger effect = lower value 1.01 | S. cerevisiae deletion strains, locus YNL067W, strain RPL9B, stronger effect = lower value 1.03 | S. cerevisiae deletion strains, locus YNL071W, strain lat1, stronger effect = lower value 1.02 | S. cerevisiae deletion strains, locus YNL128W, strain TEP1, stronger effect = lower value 1.03 | S. cerevisiae deletion strains, locus YNL153C, strain GIM3, stronger effect = lower value 1.03 | S. cerevisiae deletion strains, locus YNL183C, strain NPR1, stronger effect = lower value 0.899 | S. cerevisiae deletion strains, locus YNL209W, strain ssb2, stronger effect = lower value 0.989 | S. cerevisiae deletion strains, locus YNL233W, strain BNI4, stronger effect = lower value 1.02 | S. cerevisiae deletion strains, locus YNL248C, strain rpa49, stronger effect = lower value 1.06 | S. cerevisiae deletion strains, locus YNL250W, strain rad50, stronger effect = lower value 1.02 | S. cerevisiae deletion strains, locus YNL271C, strain bni1, stronger effect = lower value 1.03 | S. cerevisiae deletion strains, locus YNL298W, strain CLA4, stronger effect = lower value 1.02 | S. cerevisiae deletion strains, locus YNL307C, strain MCK1, stronger effect = lower value 1.03 | S. cerevisiae deletion strains, locus YNL322C, strain KRE1 (second series), stronger effect = lower value 1.01 | S. cerevisiae deletion strains, locus YNL322C, strain KRE1, stronger effect = lower value 1.01 | S. cerevisiae deletion strains, locus YNR049C, strain mso1, stronger effect = lower value 1 | S. cerevisiae deletion strains, locus YNR052C, strain pop2, stronger effect = lower value 1.02 | S. cerevisiae deletion strains, locus YOL006C, strain TOP1, stronger effect = lower value 1.11 | S. cerevisiae deletion strains, locus YOL012C, strain htz1 1.15 | S. cerevisiae deletion strains, locus YOL147C, strain pex11, stronger effect = lower value 1.02 | S. cerevisiae deletion strains, locus YOR001W, strain rrp6, stronger effect = lower value 1.02 | S. cerevisiae deletion strains, locus YOR061W, strain CKA2, stronger effect = lower value 1.01 | S. cerevisiae deletion strains, locus YOR069W, strain VPS5, stronger effect = lower value 0.987 | S. cerevisiae deletion strains, locus YOR070C, strain gyp1, stronger effect = lower value 1 | S. cerevisiae deletion strains, locus YOR080W, strain dia2, stronger effect = lower value 0.996 | S. cerevisiae deletion strains, locus YOR083W, strain WHI5, stronger effect = lower value 0.998 | S. cerevisiae deletion strains, locus YOR106W, strain vam3, stronger effect = lower value 0.98 | S. cerevisiae deletion strains, locus YOR136W, strain idh2, stronger effect = lower value 1.03 | S. cerevisiae deletion strains, locus YOR144C, strain elg1, stronger effect = lower value 1.01 | S. cerevisiae deletion strains, locus YOR184W, strain ser1, stronger effect = lower value 1.03 | S. cerevisiae deletion strains, locus YOR231W, strain MKK1, stronger effect = lower value 0.996 | S. cerevisiae deletion strains, locus YOR265W, strain rbl2, stronger effect = lower value 0.997 | S. cerevisiae deletion strains, locus YOR270C, strain vph1, stronger effect = lower value 1.05 | S. cerevisiae deletion strains, locus YOR290C, strain snf2, stronger effect = lower value 1.01 | S. cerevisiae deletion strains, locus YOR316C, strain cot1, stronger effect = lower value 1.03 | S. cerevisiae deletion strains, locus YPL051W, strain arl3, stronger effect = lower value 0.988 | S. cerevisiae deletion strains, locus YPL055C, strain LGE1, stronger effect = lower value 1.03 | S. cerevisiae deletion strains, locus YPL078C, strain atp4, stronger effect = lower value 1.01 | S. cerevisiae deletion strains, locus YPL106C, strain sse1, stronger effect = lower value 1.01 | S. cerevisiae deletion strains, locus YPL240C, strain hsp82, stronger effect = lower value 1.03 | S. cerevisiae deletion strains, locus YPL241C, strain CIN2, stronger effect = lower value 1.01 | S. cerevisiae deletion strains, locus YPL256C, strain CLN2, stronger effect = lower value 1.03 | S. cerevisiae deletion strains, locus YPR119W, strain clb2, stronger effect = lower value 1.01 | S. cerevisiae deletion strains, locus YPR141C, strain kar3, stronger effect = lower value 1.02 | S. cerevisiae deletion strains, locus YPR163C, strain tif3, stronger effect = lower value 1.02 | S. cerevisiae deletion strains, locus YPR167C, strain met16, stronger effect = lower value 1.02 | S. cerevisiae deletion strains, strain wtn01, stronger effect = lower value 1.02 | S. cerevisiae strains, strain wild type, stronger effect = lower value 1.02
